Assay results from PubChem BioAssay (NCI).
The panel holds about 83,000 compounds, 20% with a hit somewhere; the sample as a whole holds those more often.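 Note: values are percent growth. 100 is the growth of untreated cells, values between 100 and 0 indicate rising inhibition; between -100 and 0 indicates cell death.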 Unmarked numbers belong to inactive results. Active and inactive are the calls of the source.

Each compound was assayed on OVCAR-3 ovarian (assay: NCI-60 one-dose screen, 48 h (100 = growth as untreated, 0 = no growth, -100 = all killed)). Details: 10 µM unless noted.
Protocol: Growth inhibition of the OVCAR-3 human tumor cell line is measured as a screen for anti-cancer activity. Cells are grown in 96 well plates and exposed to the test compound for 48 hours. Compounds are tested at a single concentration, which is 10^-5 M for most compounds. The reported endpoint is percent growth (GI% or GIPRCNT), where numbers from 0 - 100% represent growth inhibition, and numbers from -100% - 0 represent cell death. For example, a value of 40 represents 60% growth inhibition. A value of 0 means no net growth occurred over the course of the experiment. A value of -40 indicates 40% of cells at the beginning of the experiment died by the end of the experiment. A value of -100 means all cells are dead at the end of the experiment.
NCI-60 Human Tumor Cell Lines Screen was performed using the standard one-dose NCI protocol, which is described in more detail at https://dtp.cancer.gov/discovery_development/nci-60/default.htm.
Compounds with GIPRCNT values below 10 were considered active. Activity score was based on GIPRCNT using the following formula: […]
Score is 0 for GIPRCNT values of 100 or above, 50 for GIPRCNT values of 0, and 100 for GIPRCNT values of -100.

Structure (SMILES) | growth
Cc1ccc(Cl)cc1NC(=O)c1cc2ccccc2cc1O | -25.9% (active)
CCOC(=O)C/C(C)=N\NC(=O)c1ccncc1 | 105%
C=C(C)[C@@H]1CC[C@]2(C(=O)NC3CCCCC3)CC[C@]3(C)[C@H](CC[C@@H]4[C@@]5(C)CCC(=O)C(C)(C)[C@@H]5CC[C@]43C)[C@@H]12 | 96.7%
CCCCCCCC/C=C\CCCCCCCCOc1ccccc1CC(=O)NCC[N+](C)(C)C | 83.2%
O=c1c2c3c(sc2nc(N/N=C/c2ccc(Br)cc2)n1Cc1ccccc1)CCCC3 | 76.8%
CCCCCCCCCCCCCCCCCCOc1ccc(CC(=O)OCC[N+]2(C)CCCC2)cc1 | 109%
O=C(Nc1ccccc1)Nc1cccc(Oc2nnc(Cl)c3ccccc23)c1 | 25.4%
COc1ccc(C2C(c3nn[nH]n3)=C(N)Oc3c2ccc2ccccc32)cc1 (stereo not given) | 64.7%
Cc1ccc2nc(C)c(-c3nnc(SCc4ccc(C#N)cc4)o3)n2c1 | 109%
COc1ccc(Nc2nnc(SCc3ccccc3F)s2)cc1 | 111%
CCN(CC)CCn1nc2c3c(cccc3c1=O)-c1ccccc1-2 | 52.5%
CC/C=C/C/C=C/C/C=C/C/C=C/C/C=C/C/C=C/CCC(=O)Nc1ccn([C@@H]2O[C@H](CO)[C@@H](O)C2(F)F)c(=O)n1 | 53.4%
CN(C)CC1=NC2SC=C(c3ccccc3)C2C(=O)N1CC#N (stereo not given) | 110%
Cn1c(-c2c(N)n(Cc3cccnc3)c3nc(C#N)c(C#N)nc23)nc2ccccc21 | 99.5%
c1ccc2c(c1)nc(CN1CCOCC1)n1cc(N3CCCC3)nc21 | 110%
COc1ccc(C2=Nc3c(N)ncnc3NC(c3ccc4c(c3)OCO4)C2)cc1 (stereo not given) | 100%
O=c1c2c3c(sc2n2c(-c4cc(-c5ccccc5)nn4-c4ccccc4)nnc2n1Cc1ccccc1)CCCC3 | 101%
Cn1c2c(c3ccc(Cl)c(Cl)c31)C(C#N)C1(CCNCC1)NC2=O (stereo not given) | 48.1%
Cc1nc2c(c(N3CCCc4ccccc43)n1)CCC2 | -41.2% (active)
Cc1cc(NCc2cc(Nc3ccnc4cc(Cl)ccc34)ccc2F)nc(N2CCN(C)CC2)n1 | -17.4% (active)

Structure (SMILES) | growth
CCC(CO)Nc1nc2ccc(Cl)cc2c2ccccc12 (stereo not given) | 62.8%
CC1(C)CC[C@]2(C(=O)N3CCOCC3)CC[C@]3(C)C(=CC[C@@H]4[C@@]5(C)CC[C@H](OC(=O)c6cccnc6)C(C)(C)[C@@H]5CC[C@]43C)[C@@H]2C1 | 53.2%
N#Cc1c(-c2cccc(Cl)c2)cc(-c2cccc(Cl)c2)[nH]c1=O | 64.1%
Cc1ccc(N(C(=O)CCc2c[nH]c3ccccc23)[C@H](C(=O)Nc2ccc(Cl)cc2)c2cccc([N+](=O)[O-])c2)cc1 | 96.9%
O=S(=O)(O)c1ccc(N/N=C/c2ccccc2Cl)cc1 | 119%
COC(=O)[C@]12CC[C@@H](C)[C@H](C)[C@@H]1C1=CC[C@@H]3[C@@]4(C)C(C=O)=C[C@@](C)(COC(C)=O)C4=CC[C@@]3(C)[C@]1(C)CC2 | -67.3% (active)
CCCCCCCOc1c(OC)cc(C2CC(=O)Nc3c2c(C)nn3-c2nc3ccccc3[nH]2)cc1OC (stereo not given) | -67.1% (active)
COc1ccc(-c2[nH]c(=S)n(C(CC3(C)NCC(=O)N3n3c(-c4ccccc4)cc(C)nc3=S)c3ccc(OC)cc3)c(=O)c2Br)cc1 (stereo not given) | 67.5%
COc1ccc(N=Nc2ccc(O)c(=O)cc2)cc1 | 16.2%
N#Cc1c(-c2cccc(Cl)c2)cc(-c2cccc(F)c2)[nH]c1=O | 92.7%
Cn1c(=O)c2[nH]c(NN)nc2n(C)c1=O | 118%
Clc1cccc(Cl)c1C(Nc1nc2ccccc2s1)Nc1nc2ccccc2s1 | 114%
CC1=CN2C(=O)C3C4=C(CCCC4)SC3N=C2CN1c1c(C)cccc1C (stereo not given) | 93.9%
N=C1CCC(=N)c2c1c(O)c1ccccc1c2O | 73.1%
COc1ccc(C(=O)/C=C/c2c(C(F)(F)F)nc3sccn23)cc1OC | -33.9% (active)
O=c1[nH]c2ccccc2n1C1CCN(CCOc2ccccc2)CC1 | 65.4%
O=C1/C(=C/c2ccc(Br)cc2)C=C(c2ccccc2)N1CCc1ccccc1 | 42.1%
COC(=O)[C@]12CC[C@@H](C)[C@H](C)[C@@H]1C1=CC[C@@H]3[C@@]4(C)C(C=O)=C[C@@](C)(COC(=O)c5ccco5)C4=CC[C@@]3(C)[C@]1(C)CC2 | -92.6% (active)
C#Cc1cccc(NC(=O)c2ccc(NC(=O)CCl)cc2)c1 | -85.8% [8.25 µM] (active)
O=[N+]([O-])c1ccc(C2CC(c3ccccc3)=Nc3ccccc3S2)cc1 (stereo not given) | 83.9%
